Z-score and composite z-score data for twelve compounds are collected here from PubChem BioAssay.

Molecules are shown by their SMILES. Activity calls are given as the source filed them.

Assay [1] can be described thus: optical density shifts of acrAB sulA E. coli – strain DRC41, OD650, 48 h, E. coli filamentation inducer project, primary screen (AID 1152).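 Also: E. coli MC1000 strain DRC41 lacking acrAB efflux pump and sulA.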 Conditions: higher = more signal, called active from +8 up or from −8 down.
Assay [2] in a line: probe aLefty1 binding on compound microarray – biochemical, small-molecule microarray, 635/667 nm fluorescence, primary screen (AID 1153).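 Also: score merges spot fluorescence with signal-to-noise ratio from the scanned slide images.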 Conditions: higher = more signal.
A short description of assay [3]: plasmodial surface anion channel blockers, osmotic lysis – cell-based, P. falciparum Indochina, OD700, 1 h, primary screen (AID 1154). Conditions: P. falciparum Indochina infected RBC osmotic lysis, higher = more signal, called active from +8 up or from −8 down.
Assay [4] in a line: plasmodial surface anion channel blockers, osmotic lysis – cell-based, P. falciparum Indochina, OD700, 2 h, primary screen (AID 1155).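 Also: lysis reports solute entry through the parasite surface anion channel PSAC.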 Conditions: P. falciparum Indochina infected erythrocytes, higher = more signal, called active from +8 up or from −8 down.
The nature of assay [5]: changes in parasitized red cell lysis, either direction – P. falciparum Indochina, OD700, 3 h, PSAC antagonist project, primary screen (AID 1156). Conditions: P. falciparum-infected erythrocytes, osmotic lysis, higher = more signal, called active from +8 up or from −8 down.
Assay [6] in a line: plasmodial surface anion channel blockers, osmotic lysis – cell-based, P. falciparum Indochina, OD700, 18 h, primary screen (AID 1157). Conditions: P. falciparum Indochina infected erythrocytes, osmotic lysis OD700, 18 h; higher = more signal, called active from +8 up or from −8 down.
A short description of assay [7]: S6 kinase pathway phospho-S6 level changes – cell-based, A549, cytoblot, luminescence, serum-stimulated, primary screen (AID 1158).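 Also: serum-stimulated A549 lung adenocarcinoma cells; signal is phosphorylated S6 detected by cytoblot immunostaining with HRP secondary.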 Conditions: 5 h, higher = more signal.
Assay [8] has as its target NADPH oxidase 2 (Homo sapiens) (UniProt P04839). Nature of the assay: compounds shifting NOX2 Amplex Red fluorescence – cell-based, HEK293-NOX2, PMA-stimulated, NOX inhibitor project, primary screen (AID 1159). Also: test concentration not given here. Conditions: 45 min, higher = more signal, called active from +8 up or from −8 down.
For assay [9], the target named is NADPH oxidase 4 (Homo sapiens) (UniProt Q9NPH5). In words: compounds shifting NOX4 Amplex Red fluorescence – cell-based, HEK293-NOX4, tetracycline-induced, NOX inhibitor project, primary screen (AID 1160). Conditions: HEK293-NOX4, Amplex Red H2O2 fluorescence, 45 min; higher = more signal, called active from +8 up or from −8 down.
The target of assay [10] is NADPH oxidase 5 (Homo sapiens) (UniProt Q96PH1). Nature of the assay: compounds shifting NOX5 Amplex Red fluorescence – cell-based, HEK293-NOX5, NOX inhibitor project, primary screen (AID 1161). Conditions: HEK293-NOX5, ionomycin, 45 min, higher = more signal.
NADPH oxidase 5 (Homo sapiens), sequence (Q96PH1 whole entry, looked up): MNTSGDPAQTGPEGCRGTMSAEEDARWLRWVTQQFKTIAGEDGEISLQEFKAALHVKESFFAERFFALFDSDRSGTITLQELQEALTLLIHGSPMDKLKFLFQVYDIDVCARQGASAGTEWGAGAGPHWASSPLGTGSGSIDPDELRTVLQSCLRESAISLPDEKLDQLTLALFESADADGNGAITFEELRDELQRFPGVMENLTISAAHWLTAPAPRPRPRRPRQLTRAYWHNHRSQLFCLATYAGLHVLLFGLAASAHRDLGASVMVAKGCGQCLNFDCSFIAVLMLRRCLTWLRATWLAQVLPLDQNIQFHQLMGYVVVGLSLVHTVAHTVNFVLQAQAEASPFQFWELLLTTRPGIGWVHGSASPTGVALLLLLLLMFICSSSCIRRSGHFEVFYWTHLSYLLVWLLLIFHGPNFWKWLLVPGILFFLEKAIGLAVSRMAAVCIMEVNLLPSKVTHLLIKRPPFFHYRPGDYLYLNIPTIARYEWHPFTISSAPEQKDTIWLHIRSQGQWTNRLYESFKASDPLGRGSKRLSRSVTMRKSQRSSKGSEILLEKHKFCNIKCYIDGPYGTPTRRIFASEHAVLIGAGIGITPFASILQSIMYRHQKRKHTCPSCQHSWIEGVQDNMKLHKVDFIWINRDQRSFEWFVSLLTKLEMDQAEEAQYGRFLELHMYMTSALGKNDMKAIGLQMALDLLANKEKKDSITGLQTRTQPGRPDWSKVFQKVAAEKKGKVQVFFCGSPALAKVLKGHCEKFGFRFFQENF

NADPH oxidase 2 (Homo sapiens), sequence (P04839 whole entry, looked up): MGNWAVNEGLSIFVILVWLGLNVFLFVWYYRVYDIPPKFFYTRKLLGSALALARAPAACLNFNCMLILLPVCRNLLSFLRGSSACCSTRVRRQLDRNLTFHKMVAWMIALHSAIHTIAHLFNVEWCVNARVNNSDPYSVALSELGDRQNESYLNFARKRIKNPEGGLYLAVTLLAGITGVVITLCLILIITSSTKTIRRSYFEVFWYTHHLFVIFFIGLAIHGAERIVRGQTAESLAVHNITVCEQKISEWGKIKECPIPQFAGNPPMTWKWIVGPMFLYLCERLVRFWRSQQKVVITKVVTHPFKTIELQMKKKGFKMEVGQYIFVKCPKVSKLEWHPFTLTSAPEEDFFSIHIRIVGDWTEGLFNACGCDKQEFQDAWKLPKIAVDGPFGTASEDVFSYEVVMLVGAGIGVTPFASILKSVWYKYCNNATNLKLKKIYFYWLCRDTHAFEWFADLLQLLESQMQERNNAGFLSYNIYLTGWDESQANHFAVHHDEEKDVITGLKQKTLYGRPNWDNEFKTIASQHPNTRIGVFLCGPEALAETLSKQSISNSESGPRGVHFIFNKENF
NADPH oxidase 4 (Homo sapiens), sequence (Q9NPH5 whole entry, looked up): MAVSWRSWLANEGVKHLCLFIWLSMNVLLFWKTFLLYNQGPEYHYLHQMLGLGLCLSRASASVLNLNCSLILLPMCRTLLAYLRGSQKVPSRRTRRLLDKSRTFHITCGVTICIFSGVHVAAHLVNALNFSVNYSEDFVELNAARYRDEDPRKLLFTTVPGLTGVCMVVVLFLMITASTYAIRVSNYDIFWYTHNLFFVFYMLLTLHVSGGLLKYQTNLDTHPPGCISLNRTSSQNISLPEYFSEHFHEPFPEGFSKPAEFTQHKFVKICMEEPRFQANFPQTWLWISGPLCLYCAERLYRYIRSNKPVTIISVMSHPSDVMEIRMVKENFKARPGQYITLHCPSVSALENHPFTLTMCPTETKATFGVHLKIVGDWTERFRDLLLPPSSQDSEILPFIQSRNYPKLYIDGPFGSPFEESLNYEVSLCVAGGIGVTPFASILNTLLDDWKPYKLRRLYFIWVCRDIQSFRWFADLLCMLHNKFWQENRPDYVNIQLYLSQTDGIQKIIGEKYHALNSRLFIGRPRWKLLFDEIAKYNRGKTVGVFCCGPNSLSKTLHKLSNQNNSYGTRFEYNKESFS

As for `C=CCC(OC(C)=O)[C@@H]1[C@@H](N(Cc2cccc3ccccc23)C(=O)Cc2ccc(F)cc2)c2cc(OCCCO)ccc2N1C(=O)c1ccc2ccccc2n1` (stereo not given in full), the z-score in assay [1] is 0.518 (inactive); in assay [3], 1.05 (inactive); in [4], 0.167 (inactive); in [5] it was -0.315 (inactive); in [6], 0.0897 (inactive); in assay [7], 0.103. For the same compound, the z-score in [8] is -0.126 (inactive); in assay [9], 0.619 (inactive); in [10] it was 1.94. The compound further showed a composite z-score in assay [2] of 0.0477.

In the case of `CN(C)C(=O)[C@@]1(CCS(=O)(=O)c2ccccc2)N=C(c2ccc(OCCCO)cc2)O[C@H]1c1ccccc1`, the z-score in assay [1] is -0.1 (inactive); in assay [3], 28.3 (active); in [4], 24.3 (active); in assay [5] it was 0.873 (inactive); in assay [6], 1.48 (inactive); in assay [7], -0.789. Besides, the z-score in assay [8] was 0.441 (inactive); in [9] it was 0.114 (inactive); in [10] it was -0.948. In assay [2], this compound showed a composite z-score of 0.142.

As to `COCCCNC(=O)[C@@]1(Cc2ccccc2N=[N+]=[N-])COC(c2ccc(OCCCO)cc2)=N1`, the z-score is 1.21 (inactive) in assay [1]; 27.4 (active) in assay [3]; 16.4 (active) in assay [4]; 2.03 (inactive) in assay [5]; 2.36 (inactive) in assay [6]; -0.44 in assay [7]. Moreover, the z-score in assay [8] is -1.62 (inactive); in assay [9], 0.528 (inactive); in assay [10] it was -0.146. Further, the composite z-score in assay [2] was 0.35.

As to `COCCOC(=O)N1C(=O)[C@@]2(c3cc(C#Cc4ccc(OC)cc4)ccc31)[C@H](C(=O)Nc1nc3ccccc3s1)[C@H]1C(=O)O[C@H](c3ccccc3)[C@H](c3ccccc3)N1[C@@H]2c1ccc(O)cc1`, the z-score in [1] is 1.05 (inactive); in assay [3], 3.75 (inactive); in assay [4] it was 0.756 (inactive); in [5], 1.2 (inactive); in [6], 1.22 (inactive); in assay [7] it was 0.709. For the same compound, the z-score was 1.49 (inactive) in assay [8], -0.118 (inactive) in assay [9] and 0.791 in [10]. This compound registered a composite z-score in assay [2] of 0.703.

On to `COc1ccc([Si](C)(C)[C@@H]2[C@@H](CC(=O)N3Cc4ccccc4C[C@H]3CO)O[C@]3(C(=O)N(Cc4cccc(N5C(=O)c6cccc7cccc5c67)c4)c4ccccc43)[C@H]2C)cc1`, for which the z-score in assay [1] is -0.721 (inactive); in [3] it was 2.4 (inactive); in [4], 0.963 (inactive); in [5], -0.369 (inactive); in assay [6] it was 0.376 (inactive); in assay [7], 0.015. The z-score in assay [8] was -0.579 (inactive); in assay [9] it was 0.668 (inactive); in [10] it was 2.34. For the same compound, the composite z-score in assay [2] is -0.0601.

Take `C=C(C(=O)CC[C@@H](OC(C)=O)c1ccc(CO)o1)C(C)C`: the z-score in assay [1] is -0.167 (inactive); in [3] it was 1.21 (inactive); in assay [4], 0.0112 (inactive); in [5], 0.493 (inactive); in assay [6], -0.0113 (inactive); in assay [7] it was -0.0282. In addition, the z-score in [8] is -0.354 (inactive); in assay [9] it was 0.261 (inactive); in assay [10] it was 0.483. The composite z-score in [2] is -0.007.

On to `C=CCOC(=O)[C@H]1[C@@H]2C(=O)O[C@@H](c3ccccc3)[C@@H](c3ccccc3)N2[C@@H](c2ccc(OCCOC(=O)[C@@H]3C[C@@H]4C(=O)N[C@@H](CCCCN(C)C)C(=O)N4[C@@H]3c3ccc(O)cc3)cc2)[C@]12C(=O)Nc1ccccc12`, for which the z-score in [1] was -1.53 (inactive); in assay [3] it was 0.0625 (inactive); in assay [4], 0.249 (inactive); in assay [5], 3.35 (inactive); in assay [6], 0.251 (inactive); in [7], -0.444. For the same compound, the z-score was 2.51 (inactive) in assay [8], 0.874 (inactive) in assay [9] and 0.391 in assay [10]. In assay [2], this compound gave a composite z-score of -0.0873.

For `COc1ccc(-c2cc3c(c(CCc4ccccc4)n2)[Si](C(C)C)(C(C)C)OC3)cn1`, the z-score in [1] was -0.0928 (inactive); in [3], 3.8 (inactive); in assay [4] it was 0.745 (inactive); in assay [5], -0.119 (inactive); in [6], 0.114 (inactive); in [7], -0.108. The values for the z-score in assay [8], in assay [9] and in assay [10] were -0.44 (inactive), -0.0624 (inactive) and -1.49, respectively. In assay [2], this compound returned a composite z-score of -0.196.

For the compound `CC(=O)c1ccc(C(O)C2C=CC3C(=O)N(c4ccccc4)C(=O)C3N2Nc2ccc(C#N)cc2)cc1` (stereo not given), the z-score is -1.54 (inactive) in assay [1]; 18 (active) in assay [3]; 2.58 (inactive) in [4]; 1.27 (inactive) in assay [5]; 1.44 (inactive) in assay [6]; -1.15 in [7]. The z-score in [8] is -2.48 (inactive); in assay [9] it was -5.89 (inactive); in [10], -4.43. The composite z-score in assay [2] amounted to 0.192.

Consider `O=C1O[C@H](c2ccccc2)[C@H](c2ccccc2)N2[C@H]1[C@@H](C(=O)N1CCN(c3ncccn3)CC1)[C@]1(C(=O)Nc3ccc(C#CC4(O)CCCCCC4)cc31)[C@H]2c1ccc(OCCO)cc1`, for which the z-score in [1] was -0.735 (inactive); in [3], 8.14 (active); in assay [4], 2.41 (inactive); in [5], 1.76 (inactive); in assay [6], 1.33 (inactive); in assay [7] it was -0.274. In addition, the z-score is 1.28 (inactive) in assay [8], 1.11 (inactive) in [9] and 1.35 in [10]. The same compound displayed a composite z-score in assay [2] of 1.66.

With `O=c1n(-c2ccccc2)c(=O)n2n1CC(COc1ccccc1)=C([C@H](O)CCc1ccccc1)[C@@H]2CO`, the z-score in [1] was 2.63 (inactive); in assay [3], 16.8 (active); in assay [4], 0.497 (inactive); in assay [5], 0.076 (inactive); in assay [6], -1.51 (inactive); in assay [7], 1.02. Also, the z-score in assay [8] was -0.878 (inactive); in [9], -0.265 (inactive); in assay [10], -0.682. This compound had a composite z-score in assay [2] of -0.315.

For `COC(=O)[C@@]1(Cc2ccc(OC)cc2)[C@@H]2C(=CC(=O)[C@H]2CC(=O)C(=O)N(C)C)CN1C(=O)c1ccccc1`, the z-score in assay [1] is -2.06 (inactive); in assay [3], 2.07 (inactive); in [4], 0.584 (inactive); in assay [5] it was 0.481 (inactive); in assay [6], 1.38 (inactive); in assay [7] it was 0.808. Further, the z-score in assay [8] is -0.192 (inactive); in assay [9] it was 1.39 (inactive); in [10], 1.32. The compound also displayed a composite z-score in assay [2] of 0.485.
